FLuc counter = qHTS profiling assay for firefly luciferase inhibitor/activator using purifed enzyme and Km concentrations of substrates (counterscreen for miR-21 project). purified FLuc, Km substrates, luminescence inhibition. AID 588342, 2011. 6.9% of 360,000 active. Luciferin 4-monooxygenase (Photinus pyralis), P08659. Potency, µM (doses to about 57.5 µM), inactives show top-dose activity change, negative = inhibition, actives largely listed as inhibitors;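 also: plate controls were vehicle for no effect and reference inhibitor for full effect; nearly all actives have a fitted effect of over 55% in size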
Target sequence (P08659 whole entry, looked up): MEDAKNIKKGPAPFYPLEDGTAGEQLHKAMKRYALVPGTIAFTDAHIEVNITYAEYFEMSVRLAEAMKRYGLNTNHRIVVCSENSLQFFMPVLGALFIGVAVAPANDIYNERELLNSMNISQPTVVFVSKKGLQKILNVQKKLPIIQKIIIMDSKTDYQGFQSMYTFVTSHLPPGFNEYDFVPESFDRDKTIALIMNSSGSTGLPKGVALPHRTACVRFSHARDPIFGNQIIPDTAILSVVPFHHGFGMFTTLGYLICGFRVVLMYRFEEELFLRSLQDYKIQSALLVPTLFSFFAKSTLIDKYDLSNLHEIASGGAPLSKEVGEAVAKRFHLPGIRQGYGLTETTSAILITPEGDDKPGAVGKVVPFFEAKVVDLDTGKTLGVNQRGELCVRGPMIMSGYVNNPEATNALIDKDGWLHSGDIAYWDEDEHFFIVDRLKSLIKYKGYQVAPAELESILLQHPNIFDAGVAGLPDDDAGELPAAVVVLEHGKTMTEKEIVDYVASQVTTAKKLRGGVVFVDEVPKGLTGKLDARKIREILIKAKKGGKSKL
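Purified P. pyralis luciferase (10nM final) with 10uM D-luciferin and 10uM ATP (Km levels) in 50mM Tris acetate pH 7.5, 10mM Mg acetate, 0.01% Tween-20, 0.05% BSA; qHTS 6-point titration, ~60 µM downward; luminescence read.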
NPC1 prom act = qHTS Assay for NPC1 Promoter Activators. 2.4% of 320,000 active. AID 485313, 2010. Huh7 NPC1 promoter luciferase reporter, 24 h. Potency, µM (top dose mostly 9.22 µM), inactives show top-dose activation, actives largely listed as activators; also: % of control where 0% means no effect; nearly all actives have a fitted effect of over 60% in size
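Quantitative HTS used a cell-based reporter: Huh7 cells stably bearing the NPC1 promoter upstream of luciferase were treated with compounds for 24 h, and promoter activation was read as luminescence.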
Rab9 prom act = qHTS Assay for Rab9 Promoter Activators; Potency, µM (top dose mostly 9.22 µM), for inactives: at the top dose activation, negative = inhibition, most hits filed as activators; 2.8% of 320,000 active; Huh7 Rab9 promoter-luciferase reporter, luminescence, 24 h; also: % of control where 0% means no effect; nearly all actives have a fitted effect of over 60% in size
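Luminescence read-out: Huh7 cells stably expressing Rab9-luciferase, treated 24 h with compound at 37 °C, then lysed with luciferase reagent for 10 min at ambient before reading.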
SMN2 splice up = qHTS Assay for Enhancers of SMN2 Splice Variant Expression | HEK293 SMN2-luciferase splicing reporter, luminescence, 30-36 h | Potency, µM (doses to about 46.1 µM), for the others: at the top dose activity change, positive = activation, usual class: activators | 2.8% of 210,000 active; also: % of control where 0% means no effect; nearly all actives have a fitted effect of over 55% in size
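HEK293 cells carry an SMN2 […]–luciferase reporter in which exon 7 inclusion puts luciferase in frame. Cells were plated 10-12 h before compound addition, then incubated 30-36 h at 37C. ONE-Glo luminescence was read; sodium butyrate at 4.5 mM final served as control.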
ELG1 genotoxic = qHTS screen for small molecules that induce genotoxicity in human embryonic kidney (HEK293T) cells expressing luciferase-tagged ELG1 | HEK293T ELG1-luciferase reporter, luminescence, 16 h | Potency, µM (highest dose often 46 µM), for the others: at the top dose activity change, positive = activation, usual class: activators | 1.3% of 330,000 active | AID 504466, 2011; also: % of control where 0% means no effect; nearly all actives have a fitted effect of over 60% in size
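16 hr compound incubation (37 °C, 5% CO2) of HEK293T cells carrying luciferase-tagged ELG1; luciferase then measured by ONE-Glo luminescence after 30 min at RT.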
ELG1 repair inh = qHTS screen for small molecules that inhibit ELG1-dependent DNA repair in human embryonic kidney (HEK293T) cells expressing luciferase-tagged ELG1; 2.3% of 330,000 active; Potency, µM (top dose mostly 46.1 µM), inactives show at the highest dose activity change, negative = inhibition, usual class: inhibitors; HEK293T ELG1-luciferase reporter, luminescence, 16 h; DNA damage induced by 5-fluorouridine; also: % is scaled to controls: 0 for no effect and ±100 for the full control effect; nearly all actives have a fitted effect of over 55% in size
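DMSO vehicle served as the neutral condition. Each well held 2,000 cells given 5-fluorouridine plus compound; after 16 hr at 37 °C/5% CO2, ONE-Glo was added and luciferase measured 30 min later.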
The depositor's hits bear a star; ? = inconclusive; nt = no result shown. Only some compounds are listed: those with a hit (about 9.2% of all), similar ones and a draw of the others. Calls follow the shape of the dose curve; as a rule, active = well fitted curve in the direction sought with a large enough effect; inconclusive = small, poorly fitted or top-dose-only effect, or another doubt; inactive = no such curve, though single readings can be large; an effect the other way counts as inactive or inconclusive. Potency is read from the fitted curve at half-maximal effect.

SMILES | FLuc counter | NPC1 prom act | Rab9 prom act | SMN2 splice up | ELG1 genotoxic | ELG1 repair inh
CCOc1ccc(OCc2ccc(C(=O)N3CCCC3)o2)cc1 | ? | ? | 5% | 7% | 6% | 12%
CCOc1ccc(NC(C(=O)Nc2cccc(C(C)=O)c2)c2ccccc2)cc1 (stereo not given) | 2% | 1% | 0% | 9% | -1% | -19%
O=c1c2[nH]c3ccccc3c2nc(SCc2cccc(F)c2)n1-c1ccccc1 | 1% | nt | nt | nt | nt | nt
Cc1cn(C2OC(COC(=O)c3ccccc3)C(O)C2O)c(=O)[nH]c1=O (stereo not given) | 2% | -1% | 8% | -5% | 0% | 16%
CCOc1ccc(OCc2ccc(C(=O)OCc3ccccn3)o2)cc1 | ? | ? | 0.89µM* | 8.9µM* | 0% | ?
CCc1ccc(NC(=O)Nc2cnccn2)cc1 | 11µM* | ? | 3.5µM* | nt | ? | ?
CCCCN(C(=O)c1ccc(S(=O)(=O)N2CCCC2)cc1)C1CCS(=O)(=O)C1 (stereo not given) | -2% | 1% | 0% | nt | -2% | -12%
CCCn1nc(C(=O)Nc2nc(-c3ccccn3)cs2)c2ccccc2c1=O | -12% | -2% | -8% | nt | 8% | 7.3µM*
CC(NC(=O)c1c(O)c2ccccc2[nH]c1=O)c1ccccc1 (stereo not given) | 0% | -4% | 10% | nt | 0% | 22%
CC(C)C(=O)N1CCN(c2nc3ccc(Cl)cc3s2)CC1 | ? | 2.5µM* | ? | nt | ? | ?
O=C(Nc1nnc(-c2ccc3c(c2)CCCC3)o1)c1c(F)cccc1F | 15µM* | 14% | 27% | -5% | 19% | ?
COc1cccc(C(=O)CN2CCN(S(=O)(=O)c3cccc([N+](=O)[O-])c3)CC2)c1 | 0% | 2% | -8% | -7% | 1% | 21%
Cc1ccc(Cn2c(C)c(CNCc3ccccc3F)c(C(=O)O)c2C)cc1 | -2% | nt | nt | 1% | nt | nt
Cc1ccc(-c2nnc(Nc3ccc(O)cc3)c3ccccc23)cc1S(=O)(=O)NCc1nc2ccccc2[nH]1 | -4% | nt | nt | -2% | nt | nt
Cc1nn(-c2ccccc2)c(N)c1C(c1ccc(C(C)C)cc1)c1c(C)nn(-c2ccccc2)c1N | 4% | -1% | -1% | 0% | -9% | 8.2µM*
Cc1ccc2nc(-c3ccc(O)cc3)oc2c1 | 0.95µM* | 2.5µM* | ? | nt | ? | ?
COc1ccc(-n2c(C)cc(/C=C3\SC(=S)NC3=O)c2C)cc1 | 5.4µM* | ? | ? | nt | 4% | ?
C=CCN(C(=O)CSC1=NC(=O)CN1C(C)=O)c1nc(C)c(-c2ccccc2)s1 | 6.7µM* | 6% | -36% | ? | 10% | ?
Cc1cc(=O)oc2cc(NC(=O)c3cc(F)ccc3F)ccc12 | 3% | ? | 2.5µM* | nt | ? | ?
COCC(=O)N(C)c1nnc(-c2ccc([N+](=O)[O-])cc2)s1 | 0% | 4% | 1% | 11% | 3% | 18%
CCOC(=O)Cn1nc(/C=C/c2ccc(C(C)C)cc2)ccc1=O | 11µM* | 22% | 13% | -11% | 1% | ?
COc1cc(/C=C/C(=O)NCc2nc3ccccc3[nH]2)cc(OC)c1OC | -1% | -4% | -6% | nt | ? | ?
O=C(NCCc1ccccc1)Nc1ccc(Cl)cc1 | 6.7µM* | 2.5µM* | 3.2µM* | 11µM* | ? | ?
O=C(Cn1nnc(-c2cccs2)n1)NCc1cccs1 | -4% | -3% | 13% | 4% | 0% | 5%
O=C(Nc1ccc2c(c1)OCCO2)c1ccc(Br)cc1 | 1.1µM* | 2.5µM* | 1.3µM* | nt | ? | ?
SMILES | FLuc counter | NPC1 prom act | Rab9 prom act | SMN2 splice up | ELG1 genotoxic | ELG1 repair inh
Cc1nc2nc(C)c(CCC(=O)NCc3cccc(Cl)c3)c(C)n2n1 | -3% | nt | nt | 1% | nt | nt
CC1CCN(C(=O)c2ccc(NS(=O)(=O)c3ccccc3)cc2)CC1 | 2% | 2% | 19% | nt | 3% | 17%
O=S(=O)(Nc1ccc(N2CCOCC2)cc1)c1ccc(F)cc1F | -1% | -4% | 2% | 0% | -3% | -18%
Cc1cnc(NC(=O)c2cccs2)s1 | 11µM* | ? | 1.4µM* | nt | ? | ?
Cc1ncc(CO)c2c1Oc1nc(-c3ccccc3)nc(SCC(=O)N(C)c3ccccc3)c1C2 | -4% | -8% | -2% | nt | nt | ?
O=C(Nc1cc(C(F)(F)F)ccc1Cl)c1cc(-c2ccc3c(c2)OCCO3)on1 | 1.7µM* | nt | nt | nt | nt | nt
Cc1cc(SCC(=O)N/N=C/c2ccc(O)c(O)c2O)c(C)cc1Br | -18% | -11% | -28% | 3% | 10% | 3%
O=C1C(Cl)=C(N2CCCCCC2)C(=O)N1c1ccc(Cl)cc1 | ? | -1% | -3% | nt | 4% | 10%
Cc1ccc(/C(N)=N/OC(=O)Cc2ccccc2)cc1 | 19µM* | 18% | 1% | 20% | ? | ?
CC(=O)Nc1sc(N/N=C\c2ccccc2)nc1-c1cccs1 | 19µM* | 3% | 6% | -49% | ? | ?
CCn1c(C)nc2cc(C(=O)N/N=C/c3cccc(O)c3O)ccc21 | 8.5µM* | -19% | -13% | nt | ? | ?
CCOC(=O)c1ccc(N2C=C(C(=O)OC)C(c3cccc(O)c3)C(C(=O)OC)=C2)cc1 | ? | -3% | -7% | nt | 0% | ?
CCOC(=O)c1cccc(NC(=O)CSc2nc3cccnc3n2C)c1 | -13% | -12% | -24% | -104% | -17% | 18µM*
COc1cc(NC(=O)c2ccc(NC(=O)N3CCSc4ncccc43)cc2)cc(OC)c1 | -10% | nt | nt | nt | nt | nt
Cn1cc(Cl)c(/C(N)=N/OC(=O)c2ccccc2C(F)(F)F)n1 | 12µM* | 3.5µM* | 4.5µM* | nt | 21µM* | ?
O=C1/C(=C/c2cccnc2)Oc2cc(OS(=O)(=O)c3ccc(Cl)cc3)ccc21 | -3% | 4% | 0% | -62% | 3% | 15µM*
Cc1onc(-c2ccccc2)c1C(=O)NC(=S)NNC(=O)c1cccnc1 | 1% | -3% | -3% | 39% | -2% | -11%

Compound activity: PubChem, National Center for Advancing Translational Sciences (NCATS)
